Results reported in PubChem BioAssay (EPA / NIEHS).
Where “and” joins values, the source holds several entries; their conditions need not be identical. Identical values can stand only once. Calls of active or inactive are those of the source. Rule for the calls: active = hit-call score of the fitted dose curve at least 0.9, where 1 is the maximum; inactive = score below 0.9.

Assay: APR_HepG2_CellLoss_1hr: Apredica 1-hour HepG2 Assay for Cell Loss (AID 2282668);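 note: curves fitted both ways against DMSO so gain or loss of cells counts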
Settings: high-content imaging
Procedure: APR_HepG2_1hr is a cell-based, multiplexed-readout assay that uses HepG2, a human liver cell line, with measurements taken at 1 hour after chemical dosing in a 384-well plate.APR_HepG2_CellLoss_1hr is one of 10 assay component(s) measured or calculated from the APR_HepG2_1hr assay. It is designed to make measurements of cell number, a form of viability reporter, as detected with fluorescence intensity signals by HCS Fluorescent Imaging technology.Data from the assay component APR_HepG2_CellLoss_1hr was analyzed into 1 assay endpoint. This assay endpoint, APR_HepG2_CellLoss_1hr, was analyzed with bidirectional fitting relative to DMSO as the negative control and baseline of activity. Using a type of viability reporter, measures of all nuclear dna for gain or loss-of-signal activity can be used to understand the viability at the cellular-level. Furthermore, this assay endpoint can be referred to as a secondary readout, because this assay has produced multiple assay endpoints where this one serves a viability function. To generalize the intended target to other relatable targets, this assay endpoint is annotated to the cell cycle intended target family, where the subfamily is proliferation.
Cells were treated with dimethyl sulfoxide (DMSO) as a solvent control at a final concentration of 0.5% v/v or with compounds in DMSO with a resulting final DMSO concentration of 0.5% v/v. Compound treatment was done at concentrations of 0.39, 0.78, 1.56, 3.12, 6.24, 12.5, 25, 50, 100, and 200 uM in duplicate on each plate. Cells were treated with compounds for 1, 24, or 72 hr. Carbonyl […] m-chloro-phenylhydrazone (CCCP) and taxol were used as positive controls for mitochondrial function and cytoskeletal stability, respectively; DMSO served as the negative control for this experiment. Cells were fixed by the direct addition of 50 uL formaldehyde in Hank's Balanced Salt Solution (HBSS) to a final concentration of 3.7%. After incubation in the fixation medium for 30 min at room temperature (293-298 K), cells were rinsed twice with HBSS and treated with cell permeabilization buffer (16 uL of 0.5% Triton X-100) for 10 min at room temperature (293-298 K) before labeling. For mitochondrial membrane potential and mitochondrial measurements, pre-fixed cells were incubated with 50 uL of MitoTracker Red CMXRos (Invitrogen) at a concentration of 250 nM for 30 min before fixation. In the remaining cases, post-fixed cells were labeled by incubation with a multiplexed mixture of primary antibodies in HBSS for 60 min at room temperature (293-298 K) to detect immunoreactivity of c-Jun (1:500), phospho-histone H3 (1:100), phospho-histone H2A.x (1:200), p53 (1:400), alpha-tubulin (1:200) and Hoechst 33342 (2 ug/mL). Cells were labeled for multiplexed imaging on two separate plates: a) Hoechst 33342, MitoTracker Red, phospho-histone H3, and alpha-tubulin, and b) Hoechst 33342, phospho-histone H2A.x, and c-Jun. A final rinse with HBSS (50 uL) was performed before analysis. The primary and secondary antibodies for the proteins were phospho-histone H3 (rabbit anti-phospho-histone H3 and FITC-donkey anti-rabbit IgG), phospho-histone H2A.x (mouse anti-phospho-histone H2A.x and FITC-donkey anti-mouse IgG), c-Jun (rabbit anti-phospho-c-Jun and Cy3-donkey anti-rabbit IgG), p53 (sheep anti-p53 and Cy5-donkey anti-sheep IgG), alpha-tubulin (mouse anti-alpha-tubulin and Cy5-donkey anti-mouse IgG). These antibodies are available as the CellCiphr HepG2 assay kit (Millipore).Digital images of each well were captured using a Cellomics ArrayScan VTI (Thermo Scientific Cellomics) (0.8 NA objective, 0.63x optical coupler, and XF-93 filter set) at 20x magnification. The images were acquired using the autofocus feature of the ArrayScan instrument, which entails the following steps. First, the camera focuses on channel 1 (Hoechst 33342), where nuclei are identified. Second, a Z offset of 1 um is used for capturing mitochondria (MitoTracker Red). […]

Structure (SMILES)	outcome	AC50
CCCCC(CC)COC(=O)c1ccccc1C(=O)OCC(CC)CCCC (stereo not given)	inactive	–
CCNc1nc(Cl)nc(NC(C)C)n1	inactive	–
CCCC1COC(Cn2cncn2)(c2ccc(Cl)cc2Cl)O1 (stereo not given)	inactive	–
Cc1cc(Cl)ccc1OCC(=O)O	inactive	–
CCOc1cc(Oc2ccc(C(F)(F)F)cc2Cl)ccc1[N+](=O)[O-]	inactive	–
Oc1ccccc1-c1ccccc1	inactive	–
OC(c1ccc(Cl)cc1)(c1cncnc1)c1ccccc1Cl (stereo not given)	inactive	–
CCCCNC(=O)n1c(NC(=O)OC)nc2ccccc21	inactive	–
COC(=O)N(OC)c1ccccc1COc1ccn(-c2ccc(Cl)cc2)n1	inactive	–
N#Cc1nn(-c2c(Cl)cc(C(F)(F)F)cc2Cl)c(N)c1S(=O)C(F)(F)F (stereo not given)	inactive	–
CC(Oc1ccc(Cl)cc1Cl)C(=O)O (stereo not given)	inactive	–
CCOP(=S)(OCC)SCn1c(=O)oc2cc(Cl)ccc21	inactive	–
C=CC1(C)OC(=O)N(c2cc(Cl)cc(Cl)c2)C1=O (stereo not given)	inactive	–
COC(=O)c1ccccc1C(=O)OC	inactive	–
CCCCNC(=O)OCC#CI	–	100 µM (active) and 129 µM (active)
Cc1c(F)c(F)c(COC(=O)C2C(/C=C(\Cl)C(F)(F)F)C2(C)C)c(F)c1F (stereo not given)	inactive	–
CNC(=O)ON=CC(C)(C)SC	inactive	–
CC(C)(C)c1ccc(CSc2cnn(C(C)(C)C)c(=O)c2Cl)cc1	inactive	–
CCON=C(CC)C1=C(O)CC(c2c(C)cc(C)cc2C)CC1=O (stereo not given)	inactive	–
COP(N)(=O)SC (stereo not given)	inactive	–

Structure (SMILES)	outcome	AC50
N#Cc1cc(Br)c(O)c(Br)c1	inactive	–
CN(C)C(=S)SSC(=S)N(C)C	inactive	–
COc1ccc(C(c2ccc(OC)cc2)C(Cl)(Cl)Cl)cc1	inactive	–
CCc1nn(C)c(C(=O)NCc2ccc(C(C)(C)C)cc2)c1Cl	inactive	–
COC(=O)C(C)Oc1ccc(Oc2ccc(Cl)cc2Cl)cc1 (stereo not given)	inactive	–
COc1nc(C)nc(NC(=O)NS(=O)(=O)c2ccccc2CCC(F)(F)F)n1	inactive	–
Fc1ccc(Oc2ccnc3cc(Cl)cc(Cl)c23)cc1	inactive	–
N#CC(CCc1ccc(Cl)cc1)(Cn1cncn1)c1ccccc1 (stereo not given)	inactive	–
CS/C(C)=N/OC(=O)N(C)SN(C)C(=O)O/N=C(\C)SC	–	45.7 µM (active)
CC1=C(C(=O)Nc2ccccc2)SCCO1	inactive	–
COC(=O)C=C(C)OP(=O)(OC)OC	inactive	–
C#CCOS(=O)OC1CCCCC1Oc1ccc(C(C)(C)C)cc1 (stereo not given)	inactive	–
CC(C)C1(C)N=C(c2nc3ccccc3cc2C(=O)O)NC1=O (stereo not given)	inactive	–
CC(C)Oc1cc(-n2nc(C(C)(C)C)oc2=O)c(Cl)cc1Cl	inactive	–
C=CCC1=C(C)C(OC(=O)C2C(C=C(C)C)C2(C)C)CC1=O (stereo not given)	inactive	–
CCOC(=O)CC(SP(=S)(OC)OC)C(=O)OCC (stereo not given)	inactive	–
O=C(O)c1nc(Cl)ccc1Cl	inactive	–
COc1nc(NC(C)C)nc(NC(C)C)n1	inactive	–
O=C(Nc1ccccc1)Nc1ccnc(Cl)c1	inactive	–
CO/C=C(/C(=O)OC)c1ccccc1Oc1cc(Oc2ccccc2C#N)ncn1	inactive	–
